The values below come from PubChem BioAssay (NCI).

Test systems include SK-MEL-2 melanoma; EKVX NSCLC; SN12C renal; UO-31 renal; TK-10 renal; ACHN renal; CAKI-1 renal; A498 renal; CCRF-CEM leukemia; SR leukemia; RPMI-8226 leukemia; OVCAR-8 ovarian; OVCAR-5 ovarian; OVCAR-4 ovarian; SK-OV-3 ovarian; IGROV1 ovarian; OVCAR-3 ovarian; HS 578T breast; NCI/ADR-RES ovarian.
What all share (test): NCI-60 one-dose screen, 48 h (100 = growth as untreated, 0 = no growth, -100 = all killed)
Settings in all cases: 10 µM unless noted

About 83,000 compounds went through this panel and 20% of them were active in at least one assay; those are over-represented in the sample as a whole.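 Negative percent growth values reflect cell death: -40 means 40% of the cells present at the start died, and -100 means all died.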 Unmarked numbers belong to inactive results. The source made the active and inactive calls. The calls were made as follows: active = growth percent below 10; inactive = the rest.

For `CCCCCc1nc2c(c3c1CCCC3)CCCC2`, the growth with SK-MEL-2 melanoma was 80%; in the test with EKVX NSCLC, 77.1%; in the test with SN12C renal, 93.3%; in the test with UO-31 renal, 47%; in the test on TK-10 renal, 77.2%; in the test with ACHN renal, 82.9%. Further, the growth with CAKI-1 renal is 60.9%; with A498 renal, 84.3%; in the test with CCRF-CEM leukemia, 59.9%; in the test on SR leukemia, 31.8%; in the test on RPMI-8226 leukemia, 0.398% (active); with OVCAR-8 ovarian it was 59.8%. Also, the growth with OVCAR-5 ovarian was 67.2%; in the test with OVCAR-4 ovarian it was 70.7%; in the test with SK-OV-3 ovarian, 80.7%; in the test on IGROV1 ovarian, 61.7%; with OVCAR-3 ovarian it was 69.8%; with HS 578T breast it was 65%. Further, the growth in the test with NCI/ADR-RES ovarian was 48.3%.

`C=C1C(=O)O[C@H]2[C@H]1CC/C(CNC(=O)/C=C/c1ccc(Cl)cc1Cl)=C\CC[C@@]1(C)O[C@@H]21`: the growth in the test with SK-MEL-2 melanoma was -13.8% (active); in the test with EKVX NSCLC, -35.8% (active); in the test with SN12C renal, -43.4% (active); in the test on UO-31 renal it was -90.2% (active); in the test on TK-10 renal, -88.8% (active); in the test with ACHN renal, -79.9% (active). For the same molecule, the growth with CAKI-1 renal is -31.2% (active); in the test with A498 renal it was -3.46% (active); in the test on CCRF-CEM leukemia it was -30.7% (active); in the test with SR leukemia, -28.8% (active); with RPMI-8226 leukemia, -33.1% (active); in the test on OVCAR-8 ovarian, -28.7% (active). The growth in the test with OVCAR-5 ovarian is -31.9% (active); in the test with OVCAR-4 ovarian, -52.7% (active); with SK-OV-3 ovarian, 20.3%; in the test on IGROV1 ovarian, -32.7% (active); with OVCAR-3 ovarian, -100% (active); with HS 578T breast it was -4.31% (active). Also, in the test with NCI/ADR-RES ovarian, the growth was 2.07% (active).

Take `COC(=O)[C@]12CC[C@@H](C)[C@H](C)[C@@H]1C1=CC[C@@H]3[C@@]4(C)C(C=O)=C[C@@](C)(COC(=O)c5ccco5)[C@@H]4C(=O)C[C@@]3(C)[C@]1(C)CC2`: the growth with SK-MEL-2 melanoma was -31.8% (active); with EKVX NSCLC it was 38.3%; in the test on SN12C renal, 42%; in the test on UO-31 renal, 29.7%; with TK-10 renal, 29.7%; in the test with ACHN renal, 13.4%. The growth in the test with CAKI-1 renal was 38.8%; with A498 renal it was 65.5%; with CCRF-CEM leukemia it was 5.47% (active); in the test with SR leukemia, 32.5%; in the test on RPMI-8226 leukemia it was 14.6%; with OVCAR-8 ovarian, 24.8%. The growth is 59.4% in the test on OVCAR-5 ovarian; 29.8% in the test on OVCAR-4 ovarian; 33.7% with SK-OV-3 ovarian; 51.8% in the test on IGROV1 ovarian; 40.4% with OVCAR-3 ovarian; 65.3% with HS 578T breast. The growth in the test on NCI/ADR-RES ovarian is 28.4%.

As to `CCC(CO)Nc1nc2ccc(Cl)cc2c2ccccc12` (configuration not stated), the growth in the test on SK-MEL-2 melanoma is 84.1%; in the test on EKVX NSCLC, 47.9%; in the test with SN12C renal it was 71.1%; in the test on UO-31 renal, 39.5%; in the test on TK-10 renal, 54.3%; with ACHN renal, 73.9%. Moreover, the growth with CAKI-1 renal was 40.9%; in the test with A498 renal, -19% (active); in the test with CCRF-CEM leukemia, 56.5%; in the test on SR leukemia, 26.9%; with RPMI-8226 leukemia, 66.6%; in the test with OVCAR-8 ovarian it was 75.1%. Besides, the growth in the test on OVCAR-5 ovarian is 66.9%; with OVCAR-4 ovarian, 71.3%; in the test on SK-OV-3 ovarian, 70.7%; in the test with IGROV1 ovarian, 58.1%; in the test on OVCAR-3 ovarian, 62.8%; with HS 578T breast it was 29.5%. In addition, in the test with NCI/ADR-RES ovarian, the growth was 62.4%.

In the case of `COC(=O)[C@]12CC[C@@H](C)[C@H](C)[C@@H]1C1=CC[C@@H]3[C@@]4(C)C(C=O)=C[C@@](C)(COC(C)=O)C4=CC[C@@]3(C)[C@]1(C)CC2`, the growth is -45.1% (active) with SK-MEL-2 melanoma; 12.7% with EKVX NSCLC; 9.9% (active) in the test on SN12C renal; -9.5% (active) with UO-31 renal; -8.72% (active) with TK-10 renal; -16% (active) with ACHN renal. Further, the growth in the test with CAKI-1 renal was 13.7%; in the test on A498 renal it was 14.6%; in the test with CCRF-CEM leukemia, -14.7% (active); in the test on SR leukemia it was -30.5% (active); in the test with RPMI-8226 leukemia, -9.49% (active); in the test on OVCAR-8 ovarian, 13.2%. Moreover, the growth with OVCAR-5 ovarian is 12.9%; in the test on OVCAR-4 ovarian, 17%; in the test with SK-OV-3 ovarian, 6.81% (active); in the test with IGROV1 ovarian, 12.9%; in the test on OVCAR-3 ovarian it was -67.3% (active); in the test on HS 578T breast it was -12.9% (active). In addition, the growth with NCI/ADR-RES ovarian was 12.5%.

With `NC(=S)Nc1cccc(O)c1`, the growth is 99.1% in the test with SK-MEL-2 melanoma; 93% with EKVX NSCLC; 95.9% in the test with SN12C renal; 80% in the test with UO-31 renal; 91.8% in the test on TK-10 renal; 90.3% in the test on ACHN renal. Further, the growth with CAKI-1 renal is 90%; in the test with A498 renal it was 115%; with CCRF-CEM leukemia, 103%; in the test on SR leukemia, 82.4%; in the test on RPMI-8226 leukemia it was 88.5%; with OVCAR-8 ovarian, 94.2%. For the same molecule, the growth in the test with OVCAR-5 ovarian was 96.3%; in the test with OVCAR-4 ovarian, 107%; in the test with SK-OV-3 ovarian it was 101%; with IGROV1 ovarian, 98%; in the test with OVCAR-3 ovarian, 110%; in the test with HS 578T breast, 102%. In addition, the growth with NCI/ADR-RES ovarian is 94.2%.

For the molecule `CCN1CCN(c2nc(C)cc(NCc3cc(Nc4ccnc5cc(Cl)ccc45)ccc3F)n2)CC1`, the growth in the test on SK-MEL-2 melanoma was -49.7% (active); in the test on EKVX NSCLC, 49.4%; with SN12C renal, 44%; with UO-31 renal, 17.1%; in the test with TK-10 renal, 28.9%; in the test with ACHN renal, 16.9%. Further, the growth was 68.8% in the test on CAKI-1 renal; 15.6% with A498 renal; -19.4% (active) with CCRF-CEM leukemia; -18.8% (active) in the test on SR leukemia; -31.1% (active) with RPMI-8226 leukemia; 17.4% in the test on OVCAR-8 ovarian. The growth in the test with OVCAR-5 ovarian was 17.8%; in the test on OVCAR-4 ovarian, 26.1%; in the test on SK-OV-3 ovarian, 31.5%; in the test on IGROV1 ovarian it was 15.8%; in the test with OVCAR-3 ovarian, 10.5%; in the test on HS 578T breast, 9.27% (active). Besides, the growth with NCI/ADR-RES ovarian is 24.6%.

In the case of `Cc1cc(NCc2cc(Nc3ccnc4cc(Cl)ccc34)ccc2F)nc(N2CCN(C)CC2)n1`, the growth with SK-MEL-2 melanoma was -70.7% (active); in the test on EKVX NSCLC, 31%; in the test with SN12C renal it was 36.8%; with UO-31 renal it was -8.37% (active); in the test with TK-10 renal, -16% (active); with ACHN renal, 5.12% (active). Moreover, the growth was 61.8% in the test on CAKI-1 renal; -26.8% (active) in the test with A498 renal; -13.5% (active) in the test with CCRF-CEM leukemia; -14.4% (active) in the test on SR leukemia; -23.9% (active) with RPMI-8226 leukemia; 12.1% with OVCAR-8 ovarian. Besides, the growth in the test with OVCAR-5 ovarian is 9.47% (active); in the test on OVCAR-4 ovarian, 18.7%; in the test on SK-OV-3 ovarian it was 29.5%; in the test on IGROV1 ovarian it was 8.72% (active); in the test with OVCAR-3 ovarian, -17.4% (active); in the test on HS 578T breast, -7.51% (active). For the same molecule, the growth with NCI/ADR-RES ovarian was 16.8%.
